BLM helicase inh: inhibitors of human Bloom syndrome helicase BLM; recombinant BLM DNA unwinding, fluorescence dequenching; actives 0.2% (n = 350,000); Potency, µM (top dose mostly 56.1 µM), usual class: inhibitors; AID 2528; P54132; also: nearly all actives have a fitted effect of over 35% in size
WRN inhibitor: WRN helicase (human) inhibition | WRN helicase unwinding, fluorescent forked duplex, kinetic | actives 0.46% (n = 360,000) | Q14191 | Potency, µM (top dose mostly 114 µM), actives largely listed as inhibitors; also: nearly all actives have a fitted effect of over 55% in size
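WRN at 20 nM final was preincubated with compound for 15 min at room temperature; reaction started with 100 nM forked duplex oligonucleotide carrying fluorophore and quencher plus 2 mM ATP (final). Unwinding followed kinetically by red fluorescence (ex 525/em 598 nm).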
L3MBTL1 inh: inhibitors of human L3MBTL1. AlphaScreen L3MBTL1–H3K9me1 peptide binding. Potency, µM (titrated, usually from 57.1 µM), hits mostly inhibitors. actives 0.66% (n = 230,000); also: nearly all actives have a fitted effect of over 60% in size
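Displacement of a biotinylated histone H3(1-15) peptide monomethylated at Lys9 (75 nM) from L3MBTL1 (50 nM) was measured by AlphaScreen after a 30 min room-temperature compound incubation; cefsulodin titration served as intraplate control.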
APE1 inh: APE1 (human) endonuclease inhibition; P27695; Potency, µM (titrated, usually from 65.8 µM), usual class: inhibitors; recombinant APE1, TAMRA/BHQ-2 abasic DNA cleavage fluorescence; actives 0.35% (n = 350,000); AID 2517; also: nearly all actives have a fitted effect of over 55% in size
Target sequence (P27695 whole entry, looked up): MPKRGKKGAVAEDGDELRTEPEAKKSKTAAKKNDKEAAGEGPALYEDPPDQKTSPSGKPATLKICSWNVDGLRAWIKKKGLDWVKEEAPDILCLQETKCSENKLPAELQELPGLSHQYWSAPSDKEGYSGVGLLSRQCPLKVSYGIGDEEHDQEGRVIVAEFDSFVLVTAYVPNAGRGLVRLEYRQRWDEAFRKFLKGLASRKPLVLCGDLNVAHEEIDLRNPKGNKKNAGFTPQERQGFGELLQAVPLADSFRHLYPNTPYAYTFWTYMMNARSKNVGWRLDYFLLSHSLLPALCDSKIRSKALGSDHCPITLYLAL
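Kinetic fluorescence read (525 ex/598 em nm, three reads 60 s apart) of AP-site incision; signal = third minus first read. Enzyme 0.75 nM, dual-labelled THF duplex 50 nM, compound preincubation 15 min RT.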
RECQ1 inh-1: RECQ1 (human) helicase inhibition; P46063; RECQ1 DNA unwinding, red fluorescence kinetic read; Potency, µM (top dose mostly 57.3 µM), actives largely listed as inhibitors; actives 0.54% (n = 240,000); also: nearly all actives have a fitted effect of over 30% in size
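RECQ1T1 50 nM; forked duplex (20 bp + 30-nt ss tails) 200 nM, ATP 2 mM final; pH 8.0, 2 mM MgCl2, 2.5 ug/ml poly(dI-dC); 15 min compound preincubation; discontinuous kinetic read over 2 h at RT.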
FEN1 inh: blocks human flap endonuclease 1; actives 0.35% (n = 390,000); P39748; Recombinant FEN1 flap cleavage, fluorescence, 15 min; Potency, µM (highest dose often 114 µM), usual class: inhibitors; also: nearly all actives have a fitted effect of over 65% in size
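Recombinant FEN1 (10 nM) was preincubated with pin-transferred compounds for 15 min at room temperature, then flap DNA substrate (50 nM final) was added. Plates were read at 0 and 15 min, and normalized concentration–response data were fitted to a four-parameter Hill equation.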
RECQ1 inh conf: confirmation of human RECQ1 helicase inhibitors; AID 2708; RECQ1 helicase DNA unwinding, fluorescence; shares compounds with RECQ1 inh-1; actives 28% (n = 610); Potency, µM (top dose mostly 229 µM), most hits filed as inhibitors; also: nearly all actives have a fitted effect of over 45% in size
RECQ1 ADP FP: ADP displacement flagged in RECQ1 inhibitor counter-screen; actives 27% (n = 530); Potency, µM (titrated, usually from 228 µM), most hits filed as inhibitors; ADP fluorescence polarization displacement counterscreen; AID 2711; shares compounds with RECQ1 inh-1; also: nearly all actives have a fitted effect of over 45% in size
RECQ1 inh-2: blocks human RECQ1 DNA unwinding. recombinant RECQ1 DNA unwinding, red fluorescence. AID 504841. Potency, µM (series often up to 119 µM), most hits filed as inhibitors. actives 15% (n = 1,100). shares compounds with RECQ1 inh-1; also: nearly all actives have a fitted effect of over 50% in size
Large screens that a line does not name were inactive (follow-up assays come after a bar, where shown). Only some compounds are listed: those with a hit (about 1% of all), similar ones and a draw of the others. Calls follow the shape of the dose curve; as a rule, active = well fitted curve in the direction sought with a large enough effect; inconclusive = small, poorly fitted or top-dose-only effect, or another doubt; inactive = no such curve, though single readings can be large; an effect the other way counts as inactive or inconclusive.

CCOC(=O)Cc1cc(=O)c2c(=O)n(-c3ccccc3)[nH]c2[nH]1	L3MBTL1 inh inconclusive, RECQ1 inh-1 inconclusive | RECQ1 inh-2 inactive
CC(=O)n1cc([C@H]2C=C(C(=O)Nc3ccccc3)O[C@@H](OCc3ccc(CO)cc3)C2)c2ccccc21	RECQ1 inh-1 0.35µM | RECQ1 inh conf inactive | RECQ1 ADP FP inactive
N#Cc1cccc(-c2noc(-c3ccccc3F)n2)c1	none (no result: BLM helicase inh, WRN inhibitor, L3MBTL1 inh, RECQ1 inh-1, FEN1 inh)
COc1ccc(/C=C(\C#N)C(=O)NCCc2ccccc2)cc1OCc1ccccc1	none
Cc1ccc(NC(=O)CN2C(=O)N/C(=C/c3ccc(N4CCOCC4)cc3)C2=O)cc1	L3MBTL1 inh inconclusive
COC(=O)[C@]12CCCCC=C1N(Cc1ccc3c(c1)OCO3)C(=O)[C@H](CC(=O)NCc1ccc(OC)c(OC)c1)C2	none (no result: BLM helicase inh, L3MBTL1 inh, APE1 inh, RECQ1 inh-1, FEN1 inh)
Cc1cc2c([nH]c3ccccc32)c(C)n1	none (no result: RECQ1 inh-1)
COc1ccccc1Oc1nc2ccccn2c(=O)c1/C=C(\C#N)C(=O)Nc1c(C)n(C)n(-c2ccccc2)c1=O	none | RECQ1 inh conf inactive | RECQ1 ADP FP inactive
COc1ccc(-c2cc(C(=O)O)no2)cc1	RECQ1 inh-1 inconclusive | RECQ1 inh-2 inactive
CCOC(=O)Cn1c(=O)oc2ccc(C)cc21	none
COCCn1c(C)cc(C(=O)COC(=O)c2ccc(NC(=O)CC#N)cc2)c1C	RECQ1 inh-1 32µM (no result: L3MBTL1 inh) | RECQ1 inh-2 inactive
Cc1ccc(Oc2nc3ccccn3c(=O)c2/C=C(\C#N)C(=O)Nc2c(C)n(C)n(-c3ccccc3)c2=O)c(C)c1	none | RECQ1 inh conf inactive | RECQ1 ADP FP inactive
O=C(O)CCc1nn2c3ccccc3n(CC(=O)c3cccs3)c2nc1=O	none (no result: L3MBTL1 inh) | RECQ1 inh conf inactive | RECQ1 ADP FP inactive
Cc1cc2c(cc1C)C(=O)C(=O)N2	none (no result: BLM helicase inh, L3MBTL1 inh, APE1 inh, RECQ1 inh-1)
CC(C)N1C(=O)NC2NC(=O)N(C(C)C)C21 (stereo not given)	none (no result: BLM helicase inh, L3MBTL1 inh, APE1 inh, RECQ1 inh-1, FEN1 inh)
C=CCSc1nc(=O)n2ccc(C)cc2n1	RECQ1 inh-1 1.6µM (no result: L3MBTL1 inh) | RECQ1 inh conf inactive | RECQ1 ADP FP inactive | RECQ1 inh-2 inactive
O=C(CN(c1ccccc1)S(=O)(=O)c1ccccc1)NCCSCc1ccco1	APE1 inh 7.9µM, RECQ1 inh-1 14µM | RECQ1 inh conf 50µM | RECQ1 ADP FP 50µM | RECQ1 inh-2 inconclusive
Cc1cccc(C)c1N1C(=O)[C@@H]2C(c3ccccc3Cl)=NO[C@@H]2C1=O	none
COC(=O)[C@@]12C[C@@H](CC(=O)N3CCN(C(=O)c4ccco4)CC3)C(=O)N(Cc3ccccc3)C1=CCC(C)(C)C2	none (no result: BLM helicase inh, L3MBTL1 inh, APE1 inh, RECQ1 inh-1, FEN1 inh)
Cc1cnc2ccccc2c1/C=C/c1ccc(N)cc1	none (no result: BLM helicase inh, WRN inhibitor, L3MBTL1 inh, APE1 inh, RECQ1 inh-1)
CS/C(=N\S(=O)(=O)c1cccs1)NC(=O)CSc1nc2ccccc2s1	WRN inhibitor inconclusive, RECQ1 inh-1 inconclusive, FEN1 inh inconclusive | RECQ1 inh-2 inconclusive
CCN(CC(=O)Nc1ccc(NC(C)=O)cc1)C(=O)CCCc1c[nH]c2ccccc12	none (no result: BLM helicase inh, RECQ1 inh-1)
CCOC(=O)c1cc(-c2ccccc2)sc1NC(=O)CN1C(=O)NC(CC)(c2ccc(F)cc2)C1=O (stereo not given)	RECQ1 inh-1 32µM (no result: L3MBTL1 inh) | RECQ1 inh-2 inactive
COc1ccc(-n2nc3c(N4CCC(C(=O)NCc5cccc(C)c5)CC4)nnc(C)c3c2C)cc1	none (no result: L3MBTL1 inh, RECQ1 inh-1)
COc1ccc(C(=O)Cn2c3ccccc3n3nc(CCC(=O)O)c(=O)nc23)cc1OC	none (no result: L3MBTL1 inh) | RECQ1 inh conf inactive | RECQ1 ADP FP inconclusive

Source: PubChem
